Results as given in PubChem BioAssay (NCI).
Compounds without any hit were thinned out: in the full panel of roughly 83,000, 20% have a hit.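 Cell lines were cultured in 96-well plates, exposed to a single compound concentration, and assessed for percent growth 48 hours later.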 A number with no mark means an inactive call. The source made the active and inactive calls. How the source made its calls: active means growth percent below 10; inactive means the rest.

The compounds below were run on M14 melanoma (assay: NCI-60 one-dose screen, 48 h (100 = growth as untreated, 0 = no growth, -100 = all killed)). Details: 10 µM.
`O=C(NO)c1ccc(Cn2ccc3c(Nc4ccccc4)ncnc32)cc1` gave a growth of 10.5%. With `N#Cc1ccc(-c2nn(-c3ccc(C(=O)O)cc3)cc2CNc2cccc(Br)c2)cc1` the growth was 37.2%. `O=C(c1ccc(Cl)cc1)C1[C@H](c2ccccc2Br)[C@@H](c2ccccc2)NC12C(=O)Nc1ccccc12` (some centres not stated) showed a growth of 17.1%. `CC1(C)CC[C@]2(C(=O)Nc3ccccc3)CC[C@]3(C)C(=CC[C@@H]4[C@@]5(C)CC[C@H](N)C(C)(C)[C@@H]5CC[C@]43C)[C@H]2C1` showed a growth of 82.4%. With `CC(=C(c1ccc(OCCCN(C)C)cc1)c1ccc(OCCCN(C)C)cc1)c1ccccc1` the growth was -56.9% (active). Work on `Cc1ccc(/C=C/C(=O)c2ccc(S(=O)(=O)NCCNc3nc(Nc4ccc(F)cc4)nc(N(C)C)n3)cc2)cc1` yielded a growth of 14.6%. `COc1ccc(C(=O)Nc2sc3c(c2C#N)CCC(=O)C3)cc1C(F)(F)F` was tested, and the growth was -16.8% (active). Compound `COc1ccc2nc(Cl)c(-c3cc(-c4ccccc4)nc(=S)[nH]3)cc2c1` has a growth of 16.5%. `Cc1ccc(-c2cc(C(=O)N=Nc3c(O)[nH]c4ccccc34)c3ccccc3n2)cc1` was tested, and the growth was 70.5%. Work on `C#Cc1ccc(S(=O)(=O)Nc2cccc(-c3csc(NC(C)=O)n3)c2)cc1` yielded a growth of 92.4%. `CC(C)C1=C[C@@]23CC[C@@H]4[C@](C)(CCC[C@]4(C)C(=O)NCc4ccccc4)[C@H]2C[C@@H]1[C@H]1C(=O)CCC(=O)[C@H]13` gave a growth of 86.9%. Compound `COc1ccc(C(=O)NC(=S)N2CCN(c3ncnc4c3cnn4-c3ccccc3)CC2)cc1` has a growth of 63.1%. With `C[C@H]1[C@H](C)CC[C@]2(COC(=O)CCC(=O)NCC#CCN3CCNCC3)CC[C@]3(C)C(=CC[C@@H]4[C@@]5(C)CCCNC(C)(C)[C@@H]5CC[C@]43C)[C@H]12` the growth was -16.7% (active). For `CC[C@@]1(O)C(=O)OCc2c1cc1n(c2=O)Cc2c-1nc1cc(F)c(C)c3c1c2[C@@H](N)CC3`, the growth was -20.8% (active). `Cc1cccc2cc(-c3cc(-c4ccccc4)nc(=S)[nH]3)c(Cl)nc12` showed a growth of 33.3%. `Cc1ccc(CNC(=O)Cc2ccc3c(c2)CN(C2CCC(=O)NC2=O)C3=O)cc1` (configuration not stated) was tested, and the growth was -23.5% (active). With `CONC[C@]1(C)C=C2C(=O)[C@](C)(O)C3(CC3)C(C)=C2[C@H]1O` the growth was -13.5% (active). In the case of `CC1(C)CC[C@]2(C(=O)N3CCOCC3)CC[C@]3(C)C(=CC[C@@H]4[C@@]5(C)CC[C@H](NCO)C(C)(C)[C@@H]5CC[C@]43C)[C@H]2C1`, the growth is reported as -84.6% (active). In the case of `NS(=O)(=O)c1ccc(N=Nc2c(O)n(CC(=O)Nc3ccccc3Br)c3ccccc23)cc1`, the growth is reported as 27.9%. For `CNC(=O)c1cccc(N2CCc3c2ccc(NC(=O)Nc2ccc(N4CCN(C)CC4)c(C(F)(F)F)c2)c3F)c1`, the growth was -93.3% (active). In the case of `O=C(NCCCCC(c1ccc(F)cc1)c1ccc(F)cc1)NCCCc1cccnc1`, the growth is reported as -20.2% (active). With `CC(=O)Nc1ccc(-c2cn(-c3cccc(C(=O)Nc4ccc(Cl)c(C(F)(F)F)c4)c3)nn2)cn1` the growth was -49.1% (active). With `CCCS(=O)(=O)c1oc(-c2ccc(F)cc2)nc1S(=O)(=O)c1ccc(F)cc1` the growth was -37.5% (active). `O=C(Cn1nc(-c2ccccc2)ccc1=O)NN1C(=O)c2ccccc2C1=O` showed a growth of 107%. With `CC(=O)NCC1=C(C)C=C2C(=O)[C@](C)(O)C3(CC3)C(C)=C21` the growth was -69.1% (active). For `CCN1CCN(Cc2ccc(C(=O)Nc3cccc(-c4cn(-c5ccc6oc(=O)ccc6c5)nn4)c3)cc2C(F)(F)F)CC1`, the growth was -100% (active). `CCOP(=O)(OCC)O[C@H]1CCC(=O)[C@@H]2[C@H]1[C@H]1C[C@@H]3[C@@]4(C)CCCC(C)(C(=O)OC)[C@@H]4CC[C@@]23C=C1C(C)C` (some centres not stated) was tested, and the growth was 55.4%. In the case of `O=C1Nc2ccc(F)cc2/C1=C/c1cccc(OCc2ccccn2)c1`, the growth is reported as 36.3%. `CC1=N/C(=C\c2ccc(N(C)C)cc2)C(=O)N1CCc1ccc(S(N)(=O)=O)cc1` showed a growth of 97.3%. `O=C(Nc1ccc(I)cc1F)c1cc(-c2ccc(F)cc2F)ccc1O` showed a growth of 28.8%. `C/C(=N\NC(N)=S)c1ccc(Nc2nc(SC(C)C)nc(-c3ccccc3)c2C#N)cc1` showed a growth of 77.4%. `COc1ccc2c(c1)N=C(C(=O)O)/C2=C/c1sc(Nc2ccc(O)cc2)nc1O` showed a growth of 72.3%. In the case of `COc1cc(-c2nc3cc(Cl)c(Cl)cc3[nH]2)ccc1OCc1nnc(-c2ccc(Br)cc2)o1`, the growth is reported as -9.79% (active). Compound `Cc1ccc(NC(=O)c2ccc(-n3c(=O)[nH]c4ccccc4c3=O)cc2)cc1` has a growth of 101%. With `CC(=C(c1ccc(OCCN2CCCCC2)cc1)c1ccc(OCCN2CCCCC2)cc1)c1ccccc1` the growth was -47.2% (active). With `CCCCCc1ccc(S(=O)(=O)N(C(C)=O)c2cc(-c3csc(N(C)C(C)=O)n3)ccc2N2CCN(C)CC2)cc1` the growth was -78.1% (active). In the case of `COc1cc2c3c(n(CCCNC(C)C)c(=O)c2cc1OC)-c1nc2c(cc1C3=O)OCO2`, the growth is reported as -48.8% (active).
